In PubChem BioAssay (NCI):
This is part of a sample that, as a whole, favours compounds with a hit. Of some 79,000 tested, about 15% had one in any assay. Active and inactive are the calls of the source. Rule as the data show it: active = growth inhibition above about 70%; inactive = the rest.

Key:
[1] = NCI Yeast Anticancer Drug Screen. Data for the rad52 strain (AID 147);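 also: 0% = growth of vehicle-treated control cultures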; settings: S. cerevisiae rad52 mutant growth inhibition, active compounds read high
Outline: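 Measured: yeast growth inhibition. System: strain with a defined DNA damage repair alteration. Reference: vehicle-treated control cultures.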

[2] = NCI Yeast Anticancer Drug Screen. Data for the wt1 strain (AID 149);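 also: 0% = growth of vehicle-treated wt1 cultures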; settings: S. cerevisiae wt1 strain (SPY 50644) growth inhibition, active compounds read high
Outline: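 Growth inhibition read against vehicle controls after compound exposure of the wt1 yeast strain.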

[3] = NCI Yeast Anticancer Drug Screen. Data for the rad50EPP+ strain (AID 151);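 also: 0% = growth of vehicle-treated control cultures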; settings: S. cerevisiae rad50 mutant strain, active compounds read high
Outline: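 One strain with a rad50 alteration (rad50EPP+) was compound-treated, its growth then compared to that of vehicle controls.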

[4] = NCI Yeast Anticancer Drug Screen. Data for the mgt1 strain (AID 153); settings: S. cerevisiae mgt1 mutant growth inhibition, active compounds read high
Outline: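 After exposure of the mgt1 yeast mutant to compound, growth was measured and reported as inhibition compared with vehicle controls.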

[5] = NCI Yeast Anticancer Drug Screen. Data for the rad50 strain (AID 155);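 also: 0% = growth of vehicle-only cultures of the same strain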; settings: S. cerevisiae rad50 strain growth inhibition, active compounds read high
Outline: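 Readout: growth inhibition relative to vehicle-treated cultures. Compound exposure was carried out in a genetically defined yeast strain deficient in DNA damage repair.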

[6] = NCI Yeast Anticancer Drug Screen. Data for the mec2-1 strain (AID 157); settings: S. cerevisiae mec2-1 strain, active compounds read high
Outline: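 Test agents were screened against the mec2-1 yeast strain, with defined DNA repair or cell cycle alteration. Growth was scored as inhibition against vehicle-only controls.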

[7] = NCI Yeast Anticancer Drug Screen. Data for the rad14 strain (AID 159);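 also: 0% = growth of vehicle-treated control cultures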; settings: S. cerevisiae rad14 strain growth inhibition, active compounds read high
Outline: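 Growth inhibition vs vehicle controls; genetically altered yeast strain (DNA damage repair defect) treated with test compounds.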

[8] = NCI Yeast Anticancer Drug Screen. Data for the sgs1 mgt1 strain (AID 161);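 also: 0% = growth of cultures given vehicle only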; settings: S. cerevisiae sgs1 mgt1 strain, active compounds read high
Outline: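 Test agents were incubated with a DNA-repair-mutant yeast strain. Growth was then read and compared against vehicle-treated controls.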

[9] = NCI Yeast Anticancer Drug Screen. Data for the CLN2oe strain (AID 163);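 also: 0% = growth of vehicle-only control cultures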; settings: S. cerevisiae CLN2oe strain, active compounds read high
Outline: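 Here, growth inhibition in a cell-cycle-altered yeast strain after compound exposure was quantified against vehicle control growth.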

[10] = NCI Yeast Anticancer Drug Screen. Data for the cln2 rad14 strain (AID 165);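 also: 0% = growth equal to vehicle treated cultures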; settings: S. cerevisiae cln2 rad14 strain, active compounds read high
Outline: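 Growth of compound-exposed yeast (cln2 rad14 genotype) measured and expressed as inhibition relative to vehicle.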

[11] = NCI Yeast Anticancer Drug Screen. Data for the bub3 strain (AID 167); settings: S. cerevisiae bub3 mutant strain, active compounds read high
Outline: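 Readout: yeast growth inhibition, expressed relative to vehicle-only wells. The test organism is a mutant strain from a panel with lesions in DNA repair or checkpoint genes.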

[12] = NCI Yeast Anticancer Drug Screen. Data for the wt2 strain (AID 169);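 also: 0% = growth of vehicle-treated yeast cultures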; settings: S. cerevisiae wt2 strain growth inhibition, active compounds read high
Outline: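 Genetically defined yeast strains from a DNA-repair/cell-cycle panel were used. Compound-exposed yeast growth was measured, and the inhibition was calculated relative to vehicle treatment.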

[13] = NCI Yeast Anticancer Drug Screen. Data for the mlh1 strain (AID 171);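 also: 0% = growth of vehicle-treated control cultures of the same strain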; settings: S. cerevisiae mlh1 strain growth inhibition, active compounds read high
Outline: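 Here the genetically defined yeast mutant is grown with each compound, and the extent to which its growth falls below that of vehicle-exposed cells is reported.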

[14] = NCI Yeast Anticancer Drug Screen. Data for the mlh1 rad18 strain (AID 175); settings: S. cerevisiae mlh1 rad18 strain growth inhibition, active compounds read high
Outline: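 In this whole-cell yeast screen, a strain with altered DNA damage repair is challenged with compound, and its growth is measured against matched vehicle-treated controls.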

[15] = NCI Yeast Anticancer Drug Screen. Data for the rad18 strain (AID 177); settings: S. cerevisiae rad18 mutant growth inhibition, active compounds read high
Outline: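 Screen uses a yeast strain with a defined lesion in DNA damage repair; compound effect is read as loss of growth compared to untreated vehicle cultures.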

[16] = at 5.0 µM (retest, dose inferred, filed as 0.5)
[17] = at 50.0 µM (retest, dose inferred, filed as 5.0)

Measured: growth inhibition

S=C(N/N=C(/c1ccccc1)c1ccccn1)N1CCCCCC1
inactive: [1]; at 1.2 µM 42% | [1]; at 3.7 µM 52% | [1]; at 11.0 µM 57% | [1]; at 33.0 µM 57% | [1]; at 100.0 µM 41% | [2]; at 1.2 µM -3% | [2]; at 3.7 µM 3% | [2]; at 11.0 µM 4% | [2]; at 33.0 µM 2% | [2]; at 100.0 µM -2% | [3]; at 1.2 µM 5% | [3]; at 3.7 µM 7% | [3]; at 11.0 µM 8% | [3]; at 33.0 µM 3% | [3]; at 100.0 µM 6% | [4]; at 1.2 µM -5% | [4]; at 3.7 µM -7% | [4]; at 11.0 µM 16% | [4]; at 33.0 µM -18% | [4]; at 100.0 µM -6% | [5]; at 1.2 µM 0% | [5]; at 3.7 µM 6% | [5]; [16] 5% | [5]; at 11.0 µM -20% | [5]; at 33.0 µM 4% | [5]; at 100.0 µM 8% | [6]; at 1.2 µM 1% | [6]; at 3.7 µM 0% | [6]; [16] 24% | [6]; at 11.0 µM 4% | [6]; at 33.0 µM 1% | [6]; at 100.0 µM 4% | [7]; at 1.2 µM -5% | [7]; at 3.7 µM -4% | [7]; at 11.0 µM -4% | [7]; at 33.0 µM -5% | [7]; at 100.0 µM -1% | [9]; at 1.2 µM 5% | [9]; at 3.7 µM 0% | [9]; at 11.0 µM 4% | [9]; at 33.0 µM -4% | [9]; at 100.0 µM 7% | [10]; [16] 18% | [11]; at 1.2 µM 4% | [11]; at 3.7 µM 16% | [11]; at 11.0 µM 22% | [11]; at 33.0 µM 13% | [11]; at 100.0 µM 2% | [12]; at 1.2 µM 5% | [12]; at 3.7 µM 7% | [12]; at 11.0 µM 12% | [12]; at 33.0 µM 10% | [12]; at 100.0 µM 5% | [13]; at 1.2 µM -3% | [13]; at 3.7 µM -2% | [13]; at 11.0 µM 4% | [13]; at 33.0 µM 1% | [13]; at 100.0 µM -1% | [15]; at 1.2 µM 8% | [15]; at 3.7 µM 20% | [15]; at 11.0 µM 20% | [15]; at 33.0 µM 6% | [15]; at 100.0 µM 19%
active: [5]; [17] 96% | [5]; at 50.0 µM 76.7% | [6]; [17] 97% | [6]; at 50.0 µM 80.5% | [8]; [16] 75% | [8]; [17] 96% | [8]; at 50.0 µM 85.4% | [10]; [17] 96% | [10]; at 50.0 µM 82.5% | [11]; [16] 95% | [11]; [17] 97% | [11]; at 50.0 µM 87.8% | [14]; [16] 93% | [14]; [17] 97% | [14]; at 50.0 µM 86.2%

COP(=O)(OC)/C(=C\C1=CN(C(c2ccccc2)(c2ccccc2)c2ccccc2)CN1)NC=O
active: [1]; at 100.0 µM 96% | [2]; at 100.0 µM 96% | [3]; at 11.0 µM 73% | [3]; at 33.0 µM 96% | [3]; at 100.0 µM 97% | [4]; at 100.0 µM 96% | [5]; at 33.0 µM 73% | [5]; at 50.0 µM 98% | [5]; at 100.0 µM 96%
inactive: [1]; at 1.2 µM -12% | [1]; at 3.7 µM -15% | [1]; at 11.0 µM -11% | [1]; at 33.0 µM 59% | [2]; at 1.2 µM 12% | [2]; at 3.7 µM 3% | [2]; at 11.0 µM 5% | [2]; at 33.0 µM 54% | [3]; at 1.2 µM 2% | [3]; at 3.7 µM 10% | [4]; at 1.2 µM 6% | [4]; at 3.7 µM -3% | [4]; at 11.0 µM 11% | [4]; at 33.0 µM 67% | [5]; at 1.2 µM -14% | [5]; at 3.7 µM -32% | [5]; [16] 2% | [5]; at 11.0 µM -17% | [5]; [17] -15% | [6]; at 1.2 µM 34% | [6]; at 3.7 µM 13%
